Data published in PubChem BioAssay AID1159580 (chemical genetic matrix, 2015).
Values joined by “and” are separate entries in the source; they are usually repeats but may differ in a detail not shown here. Equal entries are not always repeated. In all, about 5,500 compounds went through this assay and about 2,000 (36%) were called active. Another 18% or so got no clear call; they are omitted. No stated cut-off is given here; in the data, active means normalized growth mostly below about 0.91 (no sharp cut-off); inconclusive means no clear call, values can overlap the other calls; inactive means mostly above about 0.92. Some of the results follow.

Assay: chemical genetic growth profiling, strain panel (AID 1159580);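 further: tested at 20 µM; growth read once vehicle control cultures reached saturation at 30 °C; 1 = growth at the plate median or of vehicle wells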
Conditions: S. cerevisiae deletion strains, growth OD

Measured: normalized growth

CCOC([O-])=Nc1c[n+](N2CCOCC2)no1
inactive: locus YAL013W, strain DEP1, stronger effect = lower value 1.01 | locus YAL021C, strain ccr4, stronger effect = lower value 0.994 | locus YAL026C, strain drs2, stronger effect = lower value 0.999 | locus YAL030W, strain snc1, stronger effect = lower value 0.991 | locus YBL061C, strain skt5, stronger effect = lower value 0.997 | locus YBR009C, strain hhf1, stronger effect = lower value 0.997 | locus YBR021W, strain FUR4, stronger effect = lower value 1.03 | locus YBR023C, strain chs3, stronger effect = lower value 0.986 | locus YBR171W, strain sec66, stronger effect = lower value 1 | locus YBR229C, strain ROT2, stronger effect = lower value 1.01 | locus YBR231C, strain swc5, stronger effect = lower value 0.997 | locus YBR279W, strain paf1, stronger effect = lower value 1.01 | locus YCL011C, strain gbp2, stronger effect = lower value 0.996 | locus YCL016C, strain dcc1, stronger effect = lower value 0.978 | locus YCL029C, strain bik1, stronger effect = lower value 0.991 | locus YCL061C, strain MRC1, stronger effect = lower value 0.998 | locus YCL069W, strain vba3, stronger effect = lower value 0.996 | locus YCR088W, strain abp1, stronger effect = lower value 0.999 | locus YDL005C, strain med2, stronger effect = lower value 0.993 | locus YDL035C, strain GPR1, stronger effect = lower value 1.03 | locus YDL040C, strain nat1, stronger effect = lower value 1 | locus YDL074C, strain BRE1, stronger effect = lower value 1.04 | locus YDL101C, strain DUN1, stronger effect = lower value 1.02 | locus YDL134C, strain PPH21, stronger effect = lower value 1.01 | locus YDL185W, strain tfp1, stronger effect = lower value 0.984 | locus YDL192W, strain arf1, stronger effect = lower value 0.998 | locus YDR001C, strain nth1, stronger effect = lower value 0.993 | locus YDR069C, strain doa4, stronger effect = lower value 1 | locus YDR101C, strain arx1, stronger effect = lower value 0.972 | locus YDR137W, strain rgp1, stronger effect = lower value 1.01 | locus YDR150W, strain NUM1, stronger effect = lower value 1.02 | locus YDR159W, strain sac3, stronger effect = lower value 0.993 | locus YDR162C, strain NBP2, stronger effect = lower value 1.01 | locus YDR195W, strain ref2 1 | locus YDR297W, strain sur2, stronger effect = lower value 1 | locus YDR318W, strain mcm21, stronger effect = lower value 0.99 | locus YDR334W, strain swr1, stronger effect = lower value 0.984 | locus YDR335W, strain msn5, stronger effect = lower value 0.991 | locus YDR388W, stronger effect = lower value 0.997 | locus YDR392W, strain spt3, stronger effect = lower value 0.927 | locus YDR502C, strain sam2, stronger effect = lower value 0.988 | locus YEL003W, strain gim4, stronger effect = lower value 1 | locus YEL037C, strain rad23, stronger effect = lower value 0.993 | locus YEL061C, strain CIN8 (second series), stronger effect = lower value 1 | locus YEL061C, strain CIN8, stronger effect = lower value 1.01 | locus YER015W, strain faa2, stronger effect = lower value 0.979 | locus YER016W, strain bim1, stronger effect = lower value 1.01 | locus YER110C, stronger effect = lower value 0.984 | locus YER111C, strain swi4, stronger effect = lower value 0.979 | locus YER155C, strain BEM2 (second series), stronger effect = lower value 0.984 | locus YER155C, strain BEM2, stronger effect = lower value 1 | locus YER167W, strain BCK2, stronger effect = lower value 1.01 | locus YFR010W, strain ubp6, stronger effect = lower value 0.986 | locus YGL078C, strain dbp3, stronger effect = lower value 0.987 | locus YGL086W, strain mad1, stronger effect = lower value 1 | locus YGL167C, strain pmr1, stronger effect = lower value 1 | locus YGL173C, strain kem1, stronger effect = lower value 0.994 | locus YGL227W, strain vid30, stronger effect = lower value 0.993 | locus YGL240W, strain doc1, stronger effect = lower value 1.01 | locus YGL248W, strain PDE1, stronger effect = lower value 1.01 | locus YGL253W, strain hxk2, stronger effect = lower value 0.993 | locus YGR078C, strain PAC10, stronger effect = lower value 1 | locus YGR135W, strain pre9, stronger effect = lower value 0.986 | locus YGR229C, strain SMI1, stronger effect = lower value 1.02 | locus YGR252W, strain gcn5, stronger effect = lower value 1.01 | locus YHR013C, strain ard1, stronger effect = lower value 0.985 | locus YHR027C, strain rpn1, stronger effect = lower value 0.987 | locus YHR030C, strain SLT2, stronger effect = lower value 1.01 and 1.02 | locus YHR079C, strain IRE1 (second series), stronger effect = lower value 1 | locus YHR079C, strain IRE1, stronger effect = lower value 1.03 | locus YHR094C, strain hxt1, stronger effect = lower value 0.998 | locus YHR129C, strain ARP1, stronger effect = lower value 1.01 | locus YHR142W, strain chs7, stronger effect = lower value 0.992 | locus YHR200W, strain rpn10, stronger effect = lower value 0.995 | locus YIL066C, strain RNR3, stronger effect = lower value 1.01 | locus YIL073C, strain SPO22, stronger effect = lower value 0.973 | locus YIL125W, strain kgd1, stronger effect = lower value 1 | locus YIR030C, strain dcg1, stronger effect = lower value 0.992 | locus YJL092W, strain hpr5, stronger effect = lower value 0.992 | locus YJL095W, strain BCK1 (second series), stronger effect = lower value 0.994 | locus YJL095W, strain BCK1, stronger effect = lower value 1 and 1.03 | locus YJL115W, strain asf1, stronger effect = lower value 0.982 | locus YJL129C, strain trk1, stronger effect = lower value 0.997 | locus YJL134W, strain LCB3, stronger effect = lower value 1.01 | locus YJL154C, strain vps35, stronger effect = lower value 0.99 | locus YJL164C, strain tpk1, stronger effect = lower value 0.989 | locus YJL166W, strain qcr8, stronger effect = lower value 0.991 | locus YJL168C, strain set2, stronger effect = lower value 1 | locus YJL187C, strain SWE1 (second series), stronger effect = lower value 1.01 | locus YJL187C, strain SWE1, stronger effect = lower value 1.01 | locus YJR043C, strain POL32, stronger effect = lower value 0.989 | locus YJR066W, strain TOR1, stronger effect = lower value 0.997
